cardiac RTF act: increases calcium sensitivity of human cardiac regulated thin filaments; activation, % at 7.2 µM; AID 493008; 340,000 tested, 0.24% active; IANBD-labeled TnC RTF fluorescence at EC20 calcium; 0% EC20 calcium, 100% full calcium;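 active = activation above the mean over all tested compounds plus 3 SD, cut at about 30% in these data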;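 also: rise in fluorescence read as greater calcium sensitivity of cardiac thin filaments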
LANA-H2B inh: blocks KSHV LANA binding to histone H2A/H2B; cell-free LANA-H2A/H2B peptide, fluorescence polarization; inhibition, % (test concentration not listed); 320,000 tested, 0.6% active; Q9QR71; in the data active = inhibition mostly above about 10%, no sharp cut-off; inactive = mostly below about 6.7%
Target sequence (Q9QR71 whole entry, looked up): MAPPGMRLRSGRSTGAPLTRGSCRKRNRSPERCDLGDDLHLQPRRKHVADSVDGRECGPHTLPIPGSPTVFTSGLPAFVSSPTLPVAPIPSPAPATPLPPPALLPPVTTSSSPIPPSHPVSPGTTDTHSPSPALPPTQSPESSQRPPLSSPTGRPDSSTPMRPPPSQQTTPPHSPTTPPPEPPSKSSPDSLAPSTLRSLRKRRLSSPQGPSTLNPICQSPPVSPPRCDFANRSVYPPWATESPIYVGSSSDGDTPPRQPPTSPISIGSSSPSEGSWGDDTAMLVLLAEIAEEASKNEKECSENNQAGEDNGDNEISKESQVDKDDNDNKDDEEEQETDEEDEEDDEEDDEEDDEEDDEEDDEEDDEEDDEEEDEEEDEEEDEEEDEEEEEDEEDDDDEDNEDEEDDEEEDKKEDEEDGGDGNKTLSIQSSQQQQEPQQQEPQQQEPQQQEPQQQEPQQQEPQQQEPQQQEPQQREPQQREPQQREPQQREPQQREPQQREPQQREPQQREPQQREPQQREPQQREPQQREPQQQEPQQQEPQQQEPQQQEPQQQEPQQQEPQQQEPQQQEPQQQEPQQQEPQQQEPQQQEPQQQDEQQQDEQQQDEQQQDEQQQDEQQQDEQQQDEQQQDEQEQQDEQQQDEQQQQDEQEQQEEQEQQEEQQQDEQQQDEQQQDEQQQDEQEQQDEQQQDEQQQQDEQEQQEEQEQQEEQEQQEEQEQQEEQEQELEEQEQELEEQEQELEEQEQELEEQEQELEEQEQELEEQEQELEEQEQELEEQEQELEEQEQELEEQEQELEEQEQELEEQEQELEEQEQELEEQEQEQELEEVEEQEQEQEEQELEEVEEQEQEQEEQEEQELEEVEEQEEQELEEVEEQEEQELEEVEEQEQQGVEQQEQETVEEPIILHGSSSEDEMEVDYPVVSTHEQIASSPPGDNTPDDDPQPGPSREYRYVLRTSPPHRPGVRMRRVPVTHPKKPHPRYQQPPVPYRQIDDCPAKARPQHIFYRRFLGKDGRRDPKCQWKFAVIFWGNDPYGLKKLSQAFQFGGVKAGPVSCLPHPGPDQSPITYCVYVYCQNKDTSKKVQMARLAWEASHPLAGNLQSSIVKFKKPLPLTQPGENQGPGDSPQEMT
Cardiac RTF inh: cardiac RTF calcium desensitization; P19429+P45379; IANBD-labeled cardiac RTF, Ca2+ fluorescence; AID 493244; 340,000 tested, 0.12% active; inhibition, % at 7.15 µM;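 active = inhibition above the mean inhibition of all tested compounds plus 3 SD, cut at about 17% in these data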;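 also: assay run at fixed EC70 calcium of 1.6 mM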
Keap1-Nrf2 PPI: Keap1-Nrf2 (human) interaction inhibition; inhibition, % at 9.4 µM; Keap1 Kelch-Nrf2 peptide fluorescence polarization, 1536-well; Q14145; 340,000 tested, 0.15% active; in the data active = inhibition above about 12%;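 also: human Keap1 Kelch domain with fluorescein labeled Nrf2 9mer peptide probe; 0% = neutral control wells and 100% = peptide positive control; higher means more block of Keap1 binding to Nrf2 peptide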
LANA DNA inh: blocks KSHV LANA C-terminal domain binding to DNA | MBP-C-LANA/FAM-LBS DNA binding, fluorescence polarization | inhibition, % at 9 µM | 340,000 tested, 0.078% active;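 active = highest replicate inhibition at or above 60% at 9 µM, even if other replicates fall short; inactive = all replicates below 60% inhibition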;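 also: 0% = neutral control wells and 100% = 4 µM acridine orange control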
* = called active by the depositor; i = inactive; ? = inconclusive; nt = no result given; + = active, no number. Most compounds without a hit are left out; they make up all but 1% or so of the library.

SMILES	cardiac RTF act	LANA-H2B inh	Cardiac RTF inh	Keap1-Nrf2 PPI	LANA DNA inh
O=C(Nc1ccc(F)cc1)Nc1ccc(N2CCCC2)c(S(=O)(=O)Nc2ccccc2Cl)c1	6.7	10.9	-8.3	-0.1	0.1
O=C(C[n+]1ccc(C(=O)NCCCO)cc1)c1cccc(Br)c1	1.2	-4.9	-10.8	-1.3	-0.8
CCN(CC)c1ccc2cc(S(=O)(=O)c3ccc(C)cc3)c(=O)oc2c1	53.1*	4.2	-39.5	?	35.8
N#CC(C#N)=C1C=C2C=C(N3CCCCC3)CCC2CC1 (stereo not given)	nt	-152.1	nt	nt	nt
NC(=O)c1ccc(OCC(=O)N2CCNC2=O)cc1	-0.8	3.7	-12.0	-3.1	0.5
CCOC(=O)CNC(=O)Cn1cnc2c(nnn2-c2cccc(OC)c2)c1=O	6.8	2.1	-6.4	-2.1	-0.3
Cn1c(-c2ccc(C=O)s2)nc2c3ccccc3c3ccccc3c21	81.0*	9.1	-14.5	-3.5	15.8
Cc1ccc(S(=O)(=O)c2cc3ccccc3oc2=O)cc1	4.0	1.1	-5.2	-0.8	-0.8
COc1cccc(CNC(=O)C2CCC(CNS(=O)(=O)c3cccc4cccnc34)CC2)c1 (stereo not given)	1.5	12.7	-5.6	-2.4	-1.8
CCSC1=N/C(=C\C=C2/Oc3ccccc3N2CC)C(=O)S1	39.3*	-11.9	-46.4	-3.7	-3.0
Cc1cccc(NC(=O)c2cccc(NC3=NC4CS(=O)(=O)CC4S3)c2)c1 (stereo not given)	-3.7	0.1	0.9	-5.1	0.3
COc1ccc(C2=CC3=C(Br)C(=O)C(C)(O)C(=O)C3=CO2)cc1 (stereo not given)	-11.2	-0.6	2.6	-8.6	6.3
CC(=O)Nc1ccc(S(=O)(=O)N(C)CC(=O)OC2CCCCC2=O)cc1 (stereo not given)	-2.7	58.9*	3.1	-1.6	-0.4
COc1ccccc1NC(=O)COC(=O)/C=C/c1ccc2c(c1)OCO2	-0.1	14.2*	6.7	-0.8	-1.4
CN(C)c1ccc(-c2cc([C@H]3[C@@H]4C=CCC[C@@]4(C)C(=O)N3Cc3ccccc3)ccc2F)cc1	-5.2	14.4*	4.0	-5.0	-0.7
Cc1ccc(NS(=O)(=O)c2cccc(C(=O)O)c2)cc1S(=O)(=O)N1CCOCC1	0.4	-2.8	-5.2	1.6	-0.6
CCOC(=O)C(C)C(C)=O (stereo not given)	-3.4	14.7*	5.2	-2.1	-2.1
Oc1[nH]c2ccccc2c1C1=NCCCC1	-0.4	21.1*	-18.9	2.8	-1.2
O=C(c1cc(Cl)nc2ccccc12)N1CCN(Cc2ccc3c(c2)OCO3)CC1	-0.2	20.8*	5.8	-5.4	1.8
CSC1=NSC2=NC(=O)/C(=C/c3coc4ccc(O)cc4c3=O)C(=N)N12	177.3*	-8.5	-222.9	-155.9	22.2
N#Cc1c(SCc2c(Cl)cccc2Cl)nc(N)[nH]c1=S	-11.4	11.2*	-3.5	0.4	-1.7
COc1ccc2cc(CCC(C)=O)ccc2c1	2.6	12.5*	-7.8	0.1	0.7
CCOC(=O)CNc1ccc2c(c1)OCO2	25.4	10.4	-30.8	22.1*	37.9
CN(C)c1ccc2c3c(cccc13)C(=O)N(c1ccccc1)C2=O	nt	0.1	nt	nt	nt
COc1cccc2cc(C(C)N(CCCN3CCOCC3)C(=S)Nc3cccc(C)c3)oc12 (stereo not given)	0.3	12.5*	-12.6	-1.7	0.1
SMILES	cardiac RTF act	LANA-H2B inh	Cardiac RTF inh	Keap1-Nrf2 PPI	LANA DNA inh
COc1cc(/C=C2/SC(=S)N(Cc3ccccc3)C2=O)ccc1OCC(=O)O	-2.9	-3.8	1.6	-2.6	-0.9
COc1cc(/C=C2/SC(=S)N(Cc3ccccc3)C2=O)cc(Cl)c1O	71.3*	-10.5	-108.4	-6.0	-18.9
COc1ccc(OC)c(/C=C2\N=C(c3ccccc3)OC2=O)c1	16.7	41.9*	-8.1	-23.6	11.7
CCOC(=O)C1(Cc2ccccc2C(F)(F)F)CCN(CCCn2cccn2)CC1	-5.4	14.3*	-2.9	-2.0	0.7
Cc1ccc(NC(=O)NCCCc2ccccc2)cc1	-2.3	0.4	-4.0	-2.6	-1.2
CCOC(=O)CNC(=O)Nc1ccccc1C(=O)OC	0.1	-3.1	-20.9	-0.4	0.1
Cc1ccc(S(=O)(=O)N2CCOCC2)cc1C(=O)OCC(=O)NC1CCCC(C)C1C (stereo not given)	-1.6	-19.6	7.5	-0.3	-1.0
CSC1=NSC2=NC(=O)/C(=C\c3cccs3)C(=N)N12	6.3	-156.4	3.2	-0.4	1.4
COc1ccc(NC(C)=O)cc1S(=O)(=O)NCCc1ccccn1	-3.3	29.9*	-1.0	-1.0	-0.8
c1cnc2ccc3ncccc3c2c1	6.2	-0.7	-7.5	-2.6	-0.6
O=C(NCCc1ccc(F)cc1)c1cccc2c1C(=O)c1ccc(N3CCC(Cc4ccccc4)CC3)cc1S2(=O)=O	117.0*	3.0	-178.5	-5.8	14.3
Cc1nn(C2CCS(=O)(=O)C2)c(C)c1CN(C)C(=O)c1ccc(Cl)cc1 (stereo not given)	-2.4	-1.8	7.5	-0.6	0.8
Cc1onc(-c2c(F)cccc2Cl)c1C(=O)OCC(=O)c1c[nH]c2ccccc12	2.4	29.2*	-4.4	-3.6	2.1
COc1ccccc1CNC(=O)c1cnc2ccccn2c1=O	-1.2	1.3	-2.0	5.0	1.0
Cn1c(SCC(=O)Nc2ccc(C(N)=O)cc2)nnc1-c1cccs1	-5.8	15.5*	-5.0	-5.5	0.5
O=C1/C(=C\c2cc(Cl)c(O)c(Cl)c2)SC(=S)N1Cc1ccccc1	525.3*	-17.1	i	-35.4	-22.2
CCN(CC)CCCN1C(=O)C(=O)/C(=C(/O)c2ccccc2)C1c1cc(OC)ccc1OC (stereo not given)	6.6	17.4*	-19.1	-3.5	1.0
CN(Cc1ccccc1)C(=O)c1cccc(NC(=O)Cc2ccc(NC(=O)C3CCCN(C(=O)c4ccccc4)C3)cc2)c1 (stereo not given)	-0.8	nt	1.0	2.4	5.7
Cc1ccc2c(c1)sc(C)[n+]2CCCS(=O)(=O)[O-]	3.0	-4.9	-5.8	-3.6	-0.8
O=C(CN1CCN(S(=O)(=O)N2CCCCC2)CC1)Nc1cc(Cl)cc(Cl)c1	-2.7	8.0	-9.7	1.3	0.4
CC(NCC(=O)Nc1ccccc1C(=O)NC1CC1)c1cccc(C(F)(F)F)c1 (stereo not given)	13.6	11.2*	-15.4	0.0	-0.4
CCCCn1c(N)c(N(CCC(C)C)C(=O)CSc2nc3ccccc3n2C)c(=O)[nH]c1=O	0.7	nt	7.8	-2.9	6.1
COc1ccc(O)c(/C=C2/SC(=S)N(Cc3ccccc3)C2=O)c1	80.9*	9.6	-56.0	-1.6	-2.7
CCOC(=O)c1ccc(NC(=O)CCCN2C(=O)NC3(CCCC3)C2=O)cc1	-5.0	12.4*	1.8	2.8	2.2
Oc1sc(C=Nc2ccccc2)c2ccccc12	75.3*	-5.8	-110.9	-11.8	2.2
CC(=O)Nc1ccc(NC(=O)C(C)OC(=O)/C(C#N)=C/c2ccc(N(C)C)cc2)cc1 (stereo not given)	79.6*	nt	-118.3	-1.7	6.2

Screening results deposited in PubChem BioAssay by several laboratories.
